In the library only some 3.4% were active in any assay of this set; here they are far more common.
JMJD2E inh = JMJD2E (human) inhibition | B2RXH2 | AID 2147 | Potency, µM (top dose mostly 57.1 µM), for the others: at the highest dose activity change, negative = inhibition, hits mostly inhibitors | 230,000 tested, 1.6% active | JMJD2E catalytic domain, FDH-coupled NADH fluorescence (FDH is formaldehyde dehydrogenase);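 also: 0% = wells with enzyme and -100% = buffer wells without enzyme; nearly all actives have a fitted effect of over 50% in size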
Target sequence (B2RXH2 1-337 limits assumed): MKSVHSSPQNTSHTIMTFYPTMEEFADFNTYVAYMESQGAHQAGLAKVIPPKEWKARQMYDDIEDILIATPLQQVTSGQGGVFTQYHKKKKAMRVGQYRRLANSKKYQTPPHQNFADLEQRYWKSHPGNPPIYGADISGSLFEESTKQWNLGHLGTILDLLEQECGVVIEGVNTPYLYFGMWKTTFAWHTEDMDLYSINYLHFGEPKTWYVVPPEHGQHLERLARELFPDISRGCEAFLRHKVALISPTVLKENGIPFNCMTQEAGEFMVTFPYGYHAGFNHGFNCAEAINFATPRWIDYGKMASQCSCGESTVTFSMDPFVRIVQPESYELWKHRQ
Tau FP inhib = blocks human tau fibril formation measured by polarization; P10636; K18 P301L tau heparin fibrillization, Alexa594 FP, 6 h; Potency, µM (titrated, usually from 57.7 µM), inactives show top-dose activity, negative = inhibition, actives largely listed as inhibitors; 280,000 tested, 0.39% active; AID 1468; also: nearly all actives have a fitted effect of over 55% in size
Target sequence (P10636 561-689 P618L limits assumed): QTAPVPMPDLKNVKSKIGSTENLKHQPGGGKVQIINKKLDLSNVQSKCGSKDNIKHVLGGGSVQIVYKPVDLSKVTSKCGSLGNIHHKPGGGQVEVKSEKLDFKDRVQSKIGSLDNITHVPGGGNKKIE
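Read-out: fluorescence polarization of Alexa 594-labeled tau (0.24 uM), 555 nm excitation, 632 nm emission. Mixtures held 15 uM unlabeled K18 P301L, compound and 20 uM heparin, pH 7 acetate buffer, incubated 6 hr at 37 C.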
Tau fibril ThT = inhibitors of human tau fibril formation, thioflavin T binding; 270,000 tested, 2.1% active; P10636; AID 1460; recombinant tau K18 P301L, heparin-induced fibrillization, ThT fluorescence; Potency, µM (series often up to 57.4 µM), inactives show at the top dose activity, negative = inhibition, usual class: inhibitors; also: nearly all actives have a fitted effect of over 55% in size
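In this qHTS, human K18 P301L tau is incubated with compound and heparin for 6 hr at 37 C, and Thioflavin T fluorescence then reports fibril load.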
RGS12 GoLoco inh = RGS12 GoLoco-Gai1 interaction inhibition; P63096; Potency, µM (doses to about 61.6 µM), without a hit: at the top dose activity, negative = inhibition, hits mostly inhibitors; AID 880; 230,000 tested, 0.44% active; Gai1:RGS12 GoLoco peptide FP, rhodamine, 10 min; active = well fitted inhibition curve with a large enough effect, not every such curve was filed as active; inactive = no such curve, though single readings can be large or run the other way; also: nearly all actives have a fitted effect of over 30% in size
Tau fluor cs = counter-screen for tau fibril formation inhibitors; tau K18 P301L Alexa594 fluorescence, heparin fibrillization; Potency, µM (highest dose often 57.7 µM), inactives show top-dose activity change, negative = decrease; 280,000 tested, 0.93% active; AID 1463; also: nearly all actives have a fitted effect of over 55% in size
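Human tau K18 P301L (15 uM unlabeled, 0.24 uM Alexa 594-labeled) in 100 mM sodium acetate pH 7 with 20 uM heparin, 6 hr at 37 C. ThT 30 uM added, 1 hr ambient; Alexa 594 FP and total fluorescence read at 555/632 nm.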
The depositor's hits bear a star; ? = inconclusive; . = not tested or not shown; ! = not active in a repeat; [ ] = dose if it differs, or a comment. Unless noted, calls follow the shape of the dose curve; as a rule, active = well fitted curve in the direction sought with a large enough effect; inconclusive = small, poorly fitted or top-dose-only effect, or another doubt; inactive = no such curve, though single readings can be large; an effect the other way counts as inactive or inconclusive. Unless noted, % is scaled to controls: 0 for no effect and ±100 for the full control effect; potency is read from the fitted curve at half-maximal effect.

SMILES	JMJD2E inh	Tau FP inhib	Tau fibril ThT	RGS12 GoLoco inh	Tau fluor cs
Cc1ccnc(NC(c2ccccc2F)c2ccc3cccnc3c2O)c1 (centres undefined)	.	5%	?	.	-24%
COc1ccc(C(C)=O)cc1CSc1nc(Nc2ccc(F)c(F)c2)c2ccccc2n1	.	1%	8%	.	-14%
CCOc1ccccc1NC(=O)Nc1ccc2nc(N3CCN(C)CC3)cc(C)c2c1	.	5%	14µM*	.	10µM*[quencher]
O=S1(=O)C=C(Sc2nc3cc(Cl)ccc3o2)c2ccccc21	?	25µM*	?	.	7.1µM*[quencher]
Cc1ccc(Cn2c(=O)n(Cc3ccco3)c(=O)c3oc4ccccc4c32)cc1	.	3%	2%	.	-4%
CN(C)C=Nc1ccccc1C1C=NNC1=O (centres undefined)	-30%	-7%	11µM*	-1%	-29%
CCC(=O)N1c2ccccc2C(C)(c2ccccc2)CC1(C)C (centres undefined)	.	-8%	?	.	-7%
O=C(NC1CC(=O)N(c2ccc(Cl)cc2)C1)C(=O)c1c[nH]c2ccccc12 (centres undefined)	.	?	6%	.	6%
CCSc1ncc(Cl)c(C(=O)Nc2c(C(=O)Nc3cccc(C)c3)oc3ccccc23)n1	.	-9%	4%	.	-11%
O=[N+]([O-])c1ccc(-n2nnnc2-c2ccccc2)c([N+](=O)[O-])c1	-21%	?	14µM*	10%	11µM*[quencher]
CC1=NC(=O)C(N=Nc2cccc(C(=O)O)c2)N1c1ccccc1 (centres undefined)	1%	4%	16µM*	20µM*	-15%
CCc1ccc(C2CC(=O)Nc3c2c(=O)n(C)c2ncnn32)cc1 (centres undefined)	.	-6%	-9%	.	-10%
Cc1nn(-c2ccccc2)c2c1C1(C(=O)N(C(C)C)c3ccccc31)C(C#N)=C(N)O2 (centres undefined)	-12%	?	25µM*	12%	?
Cc1c(Cl)cccc1N1C(N)=C(C#N)C(c2cc(CN3CCOCC3)cs2)C2=C1CCCC2=O (centres undefined)	.	4%	-1%	.	-1%
O=C(CCCCCNC(=O)c1ccccc1)N/N=C/c1ccccc1O	25µM*	0%	-16%	4%	-17%
COc1ccccc1C(=O)/C=C/c1ccc(N2CCCCC2)c([N+](=O)[O-])c1	10%	4%	4µM*	0%	?
N[C@H](C(=O)N[C@@H]1C(=O)N2C(C(=O)O)=C(Cl)CS[C@@H]12)c1ccccc1	14µM*!	.	.	2%[21.6 µM]	.
CN(C)c1ccc(Nc2nc3ccccc3n3nnnc23)cc1	.	13%	7.9µM*	.	11µM*[quencher]
Cn1c(N=Nc2ccc(N3CCOCC3)cc2)[n+](C)c2ccccc21	-21%	14µM*	1µM*	72%	4µM*[quencher]
C[C@H](NC(=O)c1nc[nH]c1C(=O)N[C@H](C)c1ccccc1)C(=O)OCc1ccccc1	6%	-12%	2%	4%	-27%
COc1ccc(Cn2c(C(=O)O)c(CNCCc3cccs3)c3ccc(C)cc32)cc1	.	11%	-1%	.	-12%
CCc1ccc(NC(=O)C2CCCN(S(=O)(=O)c3c(C)noc3/C=C/N(C)C)C2)cc1 (centres undefined)	.	-2%	?	.	?
CCN(CC)S(=O)(=O)c1ccc2c(c1)c(=O)c(C(=O)N1CCN(c3ccc(OC)cc3)CC1)cn2C	.	4%	-3%	.	-5%
Cc1ccc(N2CC(NC(=O)c3cccs3)CC2=O)cc1C (centres undefined)	.	5%	-2%	.	3%
CCn1nc([N+](=O)[O-])c(C(C#N)c2nc3cc(C(F)(F)F)ccc3s2)c(Cl)c1=O (centres undefined)	6%	20µM*	4.5µM*	1%	6.3µM*[quencher]
O=C(O)c1ccc(NCCc2ccc(Cl)cc2)c([N+](=O)[O-])c1	1%	-1%	5.6µM*	5%	-16%
CC(C)c1ccc(NC(=S)NCCc2c[nH]c3ccccc23)cc1	-26%	2%	?	0%	11µM*[quencher]
Cc1ccccc1C(=O)Nc1ccc2nc(N3CCCCC3)cc(C)c2c1	.	11%	?	.	?
COC(=O)c1cccc(Nc2cc(C)nc(-c3ccccc3O)n2)c1	29%	11µM*	?	-2%	?
Cc1ccc(-n2nc3c(N4CCCC(C(=O)NCc5ccccc5C)C4)nnc(C)c3c2C)cc1 (centres undefined)	.	-2%	?	.	2%
